Reference: PubChem BioAssay

Assay: compound effects on differentiated 3T3-L1 adipocyte viability – cell-based, 3T3-L1 adipocytes, calcein-AM fluorescence, 48 h, basal, profiling panel (AID 1163); also: test concentration not given here
Details: 3T3-L1 adipocytes viability, higher = more signal

**Q.** Which z-score does the source give for `COC(=O)Cn1c(C(=O)N2CCCC2)cc2c1C[C@H]1CN(C(=O)c3ccccc3)[C@@](Cc3ccccc3)(C(=O)OC)[C@@H]21` here?
**A.** Its z-score is 0.0052.

**Q.** With `O=C1C[C@@](C(=O)NCCN2CCOCC2)(c2ccc([N+](=O)[O-])cc2)[C@@H](c2ccc(CO)cc2)N1C1CCCCC1` as the compound, how does the z-score read?
**A.** The z-score was 0.936.

**Q.** With `CC(=O)NCCCC[C@@H]1NC(=O)[C@H]2C[C@@H](C(=O)NCCCCCCN(C)C)[C@@H](c3cccc(OCCO)c3)N2C1=O` as the compound, how does the z-score read?
**A.** Its z-score is 0.509.

**Q.** Which z-score does the source give for `CC(C)(C)OC(=O)CC[C@]1(C(=O)N2CCCCC2)N=C(c2ccc(OCCCO)cc2)O[C@H]1c1ccccc1` here?
**A.** The z-score was 1.24.

**Q.** With `CC(=O)NCCCC[C@@H]1NC(=O)[C@H]2C[C@@H](C(=O)NCCCCCCN(C)C)[C@@H](c3ccc(O)cc3)N2C1=O` as the compound, how does the z-score read?
**A.** The z-score was 1.03.

**Q.** With `O=C1C2C=CC(C(O)Cc3ccccc3)N(Nc3ccc([N+](=O)[O-])cc3)C2C(=O)N1c1ccccc1` (configuration not stated) as the compound, how does the z-score read?
**A.** The z-score was -0.116.

**Q.** With `C=C(COC)C(=O)CC[C@H](OC(=O)c1ccccc1-c1ccccc1C(=O)O)c1cccc(OCCO)c1` as the compound, how does the z-score read?
**A.** Its z-score is -0.765.

**Q.** With `C=CC[C@@]1(C(=O)NCC(O)CO)N=C(c2ccc(OCCCO)cc2)O[C@@H]1c1ccccc1CN=[N+]=[N-]` (some centres not stated) as the compound, how does the z-score read?
**A.** The z-score was 0.0076.

**Q.** With `O=C(CS)NCCCCCCNC(=O)[C@@H]1C[C@@H]2C(=O)N[C@@H](Cc3ccccc3)C(=O)N2[C@@H]1c1ccc(O)cc1` as the compound, how does the z-score read?
**A.** Its z-score is 0.861.

**Q.** For `C=CC[C@]1(C(=O)N2CCCCC2)N=C(c2ccc(OCCCO)cc2)O[C@H]1c1ccccc1N=[N+]=[N-]`, which z-score is on record?
**A.** The z-score was 1.65.

**Q.** For `COC(=O)[C@@]1(Cc2ccc(OC)cc2)[C@H]2c3cc(C(=O)N(C)C)n(Cc4ccc(C)c(F)c4F)c3C[C@H]2CN1C(=O)c1ccccc1`, which z-score is on record?
**A.** The z-score was -0.484.

**Q.** For `[N-]=[N+]=NCc1ccccc1C[C@]1(C(=O)N2CCCCC2)N=C(c2ccc(OCCCO)cc2)O[C@H]1c1ccccc1CN=[N+]=[N-]`, which z-score is on record?
**A.** Its z-score is 0.628.

**Q.** Which z-score does the source give for `CC(C)[Si](OCC[C@H]1O[C@]2(C(=O)N(Cc3ccccc3)c3ccccc32)[C@@H](C)[C@@H]1[Si](C)(C)O)(C(C)C)C(C)C` here?
**A.** Its z-score is 1.13.

**Q.** With `C=CCC(OC(C)=O)[C@@H]1[C@@H](N(Cc2ccc(-c3cccc(C(F)(F)F)c3)o2)C(=O)Cc2ccc(F)cc2)c2cc(OCCCO)ccc2N1C(=O)c1ccc(-c2ccccc2)cc1` (some centres not stated) as the compound, how does the z-score read?
**A.** Its z-score is 0.145.

**Q.** For `C=C[C@H](OC)[C@@H](OC(=O)Nc1ccc(SC)cc1)c1ccc(O)c(F)c1`, which z-score is on record?
**A.** Its z-score is 0.0047.

**Q.** With `O=C1O[C@H](c2ccccc2)[C@H](c2ccccc2)N2[C@H]1[C@@H](C(=O)NC[C@H](O)c1ccccc1)[C@]1(C(=O)Nc3ccc(C#CC4(O)CCCCCC4)cc31)[C@H]2c1ccc(OCCO)cc1` as the compound, how does the z-score read?
**A.** The z-score was 0.694.

**Q.** With `CC(C)C[C@@H]1NC(=O)[C@H](CC(C)C)NC(=O)[C@@]23C(=O)N[C@@H](Cc4ccccc4)C2[C@H](C)[C@@]2(C)O[C@H]2C3/C=C/CC/C=C/CNC1=O` (some centres not stated) as the compound, how does the z-score read?
**A.** Its z-score is 1.31.

**Q.** For `O=C1NC(=O)C2C1C=CC(C(O)C=Cc1ccc([N+](=O)[O-])cc1)N2Nc1ccccn1` (configuration not stated), which z-score is on record?
**A.** Its z-score is -1.49.

**Q.** For `NC(=O)NCC#Cc1ccc2c(c1)[C@]1(C(=O)N2)[C@H](C(N)=O)[C@H]2C(=O)O[C@H](c3ccccc3)[C@H](c3ccccc3)N2[C@@H]1c1ccccc1OCCO`, which z-score is on record?
**A.** Its z-score is 0.634.

**Q.** For `CCOC(=O)C[C@H]1[C@H](OC(=O)c2cc3ccccc3oc2=O)[C@@H](NC(=O)C2CCCCC2)c2cc(OCCCO)ccc2N1C(=O)c1ccc2ccccc2n1`, which z-score is on record?
**A.** Its z-score is 0.536.

**Q.** With `COc1cc2c(cc1OC)CN(C(=O)[C@H]1[C@@H]3C(=O)O[C@@H](c4ccccc4)[C@@H](c4ccccc4)N3[C@@H](c3ccc(O)cc3)[C@]13C(=O)Nc1ccc(C#CC4(O)CCCCCC4)cc13)CC2` as the compound, how does the z-score read?
**A.** The z-score was -0.0218.

**Q.** With `O=C1OCCC/C=C\[C@H]2OC34C=CCN(CCN5CCOCC5)C(=O)[C@H]3N(CCCCCO)C(=O)[C@@H]4C12` (some centres not stated) as the compound, how does the z-score read?
**A.** Its z-score is 0.216.

**Q.** Which z-score does the source give for `C[N+](C)(C)CCCCNC(=O)[C@H]1C[C@H]2C(=O)NCC(=O)N2[C@H]1c1cccc(OCCO)c1` here?
**A.** The z-score was -0.387.

**Q.** Which z-score does the source give for `O=C1C[C@@](C(=O)NC2CC2)(c2ccc([N+](=O)[O-])cc2)[C@@H](c2ccc(CO)cc2I)N1CC12CC3CC(CC(C3)C1)C2` here?
**A.** The z-score was -0.375.

**Q.** Which z-score does the source give for `C=C(CCCC)/C(=C/C[C@@H](OC(=O)c1ccncc1)c1cccc(OCCO)c1)c1cc(C(=O)OC)ccc1OC` here?
**A.** The z-score was -0.209.

**Q.** For `Cc1ccc(S[C@]2(C(=O)NCCCN(C)C)CC(=O)N(Cc3ccccc3)[C@@H]2c2ccc(CO)cc2I)cc1`, which z-score is on record?
**A.** Its z-score is 0.927.

**Q.** With `O=C1O[C@H](c2ccccc2)[C@H](c2ccccc2)N2[C@H]1[C@@H](C(=O)Nc1nc3ccccc3s1)[C@]1(C(=O)Nc3ccc(C#CC4(O)CCCCCC4)cc31)[C@H]2c1ccc(O)cc1` as the compound, how does the z-score read?
**A.** The z-score was 0.6.
